This is an account of results in the supplement of paper PMC6555819.

The subject of the first assay is RARa:RXR (NR concentration 270 nM, RXRa partner concentration 90 nM). The assay is described as follows: PBM binding z-score (relative to random genomic background probes); higher = stronger binding; sequences stand for … in GC…GCGATTGACAGCGTAGAATGAAGG
In short, it runs like this: (§1)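 Binding buffer was PBS pH 7.4 with 2% milk, 0.02% Triton X-100, 1 mM DTT, 0.2 mg/mL BSA and 0.4 mg/ml salmon testes DNA. In it, ligand-free nuclear receptor dimers were incubated 1 h on custom Agilent 4×180K protein-binding microarrays carrying double-stranded probes. Antibodies against each partner (one per run) detected binding, and z-scores were calculated against random background probes after regression normalization of scanned fluorescence.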
With CTCGAAAGGTCGGTTGAGGTGAGAATACGGATAA, the PBM binding z-score came to 2.11.

Consider TCTGCTAGGTCAGCTGGTCAGCTAACGAGCTGCC, for which the PBM binding z-score was found to be 0.872.

Consider GCTTGTAGATCATGGTTAAGAAAGACTAAGCTAA, for which the PBM binding z-score is -0.161.

Turning to TCTGCTAGGTCAGTTTGTCAGCTAACGAGCTGCC, the PBM binding z-score is 0.454.

TCATATAGGTAAATGCTAGTTGAAAGTCCGATCT returned a PBM binding z-score of 0.405.

The sequence TCTCGGAGGACACGTAAGGTCAGAGCTCGACATC gave a PBM binding z-score of 3.13.

The sequence ATGTCTAGGTAAAGATAGTTCAGTGAATGCAAAT came in with a PBM binding z-score of 0.428.

As for TATACAGGGTCAAAGTCCAGAGTACGAATGTCGA, the PBM binding z-score was found to be 5.3.

Take GGAACCAGGGCAAGTTGATAGCAGAGTTTGATGG: the PBM binding z-score came to 0.217.

For CCTAGCAGGCCAGGGTCACTGAAGCATTTCGCTT, the PBM binding z-score worked out at 3.83.

In turn, CGTCCAAGGTCAATGCTAGGACAGTGAAAGCATT had a PBM binding z-score of 3.44.

Consider CCTACTGGGCCATTCATAGGTCATTGATCATATG, for which the PBM binding z-score was 2.11.

In the case of CGAACTAGGTGATCCAGGACAGTGAATACATTGA, the PBM binding z-score was determined as 0.202.

For ACTAGCAGGTCAAGTTTGGGTCACTCAAACAAAG, the PBM binding z-score was 5.89.

As for TCTCGTAGATCAAGCAGGTTAAGAAAGCCTGAGT, the PBM binding z-score came out at 0.111.

GCTGCTAGGTCAGTTTGGTCAGCTAACGGGTACG came in with a PBM binding z-score of 0.504.

As to CCTACTGGGCCATCAGATCATTGATATCAACGTT, the PBM binding z-score was -0.391.

Consider CCGAGTGGGGCAGAAAGGTTACCATACCATCCGG, for which the PBM binding z-score worked out at 1.5.

As for AGTCAAAGTTCACTAGGTAACCTAAGATTCAGCT, the PBM binding z-score turned out to be 3.78.

The sequence TCTAGCAGGCCCGAGGGTCACTCAAGAGGTACGG registered a PBM binding z-score of 2.07.

TCGACTAGGTTACCAATGGGGCATTCAGCTTTCT gave a PBM binding z-score of 0.659.

As for GCGACTGGGGCATCAGCAGGTTAGCATAACTTAA, the PBM binding z-score was -0.492.

TTACCAAGGTGAGCTGAGCTCGTTGATCCAACTC had a PBM binding z-score of 0.0745.

The sequence AGAACGAGGGCAATAAGTTGATAGCACGGGTGGC yielded a PBM binding z-score of 0.217.

For the sequence CGTCAAAGATCAACTAAGGTAACGTAAAGCACGC, the PBM binding z-score worked out at 1.52.

AGAACGAGGGCAAGCTGAGTTGATAGCAGAGTAG returned a PBM binding z-score of 0.426.

TTACCAAGGTGAAGGGTCGTTGATGCACGCCTTG returned a PBM binding z-score of 2.72.

With CCGACTGGGGCAGAACGGTTACCATACCATCCGG, the PBM binding z-score was -0.872.

TCATATAGGTGAATGCTAGGTGAAAGTCCGATCT showed a PBM binding z-score of 1.33.

As to TGGCCTAGGTCATTGGGCCAGTATAGTACGCATC, the PBM binding z-score stood at 1.97.

For TCTTGTAGGTCAAGCAGGTTAAGAAAGCCTGAGT, the PBM binding z-score worked out at 3.68.

The sequence ATCGAAAGGTCGAGGTGATTATAGAGAAAGGGAA had a PBM binding z-score of 3.

With CGAACGAGGGCATGGGTTGATAGCAAATGCCGAT, the PBM binding z-score is 0.938.

For the sequence TTATATAGGTAAACAGGTGAAAGTCCGTAAGTTA, the PBM binding z-score was 0.957.

CCTACTGGGCCAAAAAGGTCATTGAGGCCGATAA gave a PBM binding z-score of 5.6.

In turn, CCTACTGGGCCAAAGGTCATTCATTCCAATGCTC gave a PBM binding z-score of 6.3.

As to TAGCCTACGTCAGATCGGGCCAGTATACGCTATA, the PBM binding z-score is -0.618.

Sequence ATCTCTAGGAAACAAGTTCAGTGAAAGAGAGGAC showed a PBM binding z-score of 0.58.

Turning to CCAACTAGGTCAGAACAGGACAGTGAAGGATGAT, the PBM binding z-score turned out to be 2.07.

In turn, CCGACTGCGGCATAAGGTTACCATAAGCCAGCCC registered a PBM binding z-score of 0.892.

The next assay relates to RARa homodimer (NR concentration 270 nM). The description is as above. In short, it runs like this: as §1
CTCGAAAGGTCGGTTGAGGTGAGAATACGGATAA gave a PBM binding z-score of 0.173.

Consider TCTGCTAGGTCAGCTGGTCAGCTAACGAGCTGCC, for which the PBM binding z-score was -1.54.

As for GCTTGTAGATCATGGTTAAGAAAGACTAAGCTAA, the PBM binding z-score was -0.00288.

Turning to TCTGCTAGGTCAGTTTGTCAGCTAACGAGCTGCC, the PBM binding z-score was -0.407.

TCATATAGGTAAATGCTAGTTGAAAGTCCGATCT gave a PBM binding z-score of 1.01.

In turn, TCTCGGAGGACACGTAAGGTCAGAGCTCGACATC registered a PBM binding z-score of 0.0447.

Take ATGTCTAGGTAAAGATAGTTCAGTGAATGCAAAT: the PBM binding z-score was 0.724.

TATACAGGGTCAAAGTCCAGAGTACGAATGTCGA showed a PBM binding z-score of 2.

Regarding GGAACCAGGGCAAGTTGATAGCAGAGTTTGATGG, the PBM binding z-score amounted to 0.68.

In the case of CCTAGCAGGCCAGGGTCACTGAAGCATTTCGCTT, the PBM binding z-score is -0.64.

As to CGTCCAAGGTCAATGCTAGGACAGTGAAAGCATT, the PBM binding z-score is -0.11.

Sequence CCTACTGGGCCATTCATAGGTCATTGATCATATG returned a PBM binding z-score of 0.376.

With CGAACTAGGTGATCCAGGACAGTGAATACATTGA, the PBM binding z-score came out at 0.271.

The sequence ACTAGCAGGTCAAGTTTGGGTCACTCAAACAAAG had a PBM binding z-score of 0.164.

In the case of TCTCGTAGATCAAGCAGGTTAAGAAAGCCTGAGT, the PBM binding z-score is -0.712.

Take GCTGCTAGGTCAGTTTGGTCAGCTAACGGGTACG: the PBM binding z-score was -0.322.

Turning to CCTACTGGGCCATCAGATCATTGATATCAACGTT, the PBM binding z-score was determined as 0.289.

Turning to CCGAGTGGGGCAGAAAGGTTACCATACCATCCGG, the PBM binding z-score is -0.131.

The sequence AGTCAAAGTTCACTAGGTAACCTAAGATTCAGCT displayed a PBM binding z-score of 1.73.

For TCTAGCAGGCCCGAGGGTCACTCAAGAGGTACGG, the PBM binding z-score is -0.992.

Regarding TCGACTAGGTTACCAATGGGGCATTCAGCTTTCT, the PBM binding z-score is -0.05.

As to GCGACTGGGGCATCAGCAGGTTAGCATAACTTAA, the PBM binding z-score was -0.942.

In the case of TTACCAAGGTGAGCTGAGCTCGTTGATCCAACTC, the PBM binding z-score is -1.22.

AGAACGAGGGCAATAAGTTGATAGCACGGGTGGC: the PBM binding z-score amounted to 0.04.

As for CGTCAAAGATCAACTAAGGTAACGTAAAGCACGC, the PBM binding z-score worked out at 0.595.

With AGAACGAGGGCAAGCTGAGTTGATAGCAGAGTAG, the PBM binding z-score was -0.421.

For the sequence TTACCAAGGTGAAGGGTCGTTGATGCACGCCTTG, the PBM binding z-score is -0.291.

Turning to CCGACTGGGGCAGAACGGTTACCATACCATCCGG, the PBM binding z-score is -0.367.

In turn, TCATATAGGTGAATGCTAGGTGAAAGTCCGATCT showed a PBM binding z-score of 0.882.

Consider TGGCCTAGGTCATTGGGCCAGTATAGTACGCATC, for which the PBM binding z-score is -0.131.

Sequence TCTTGTAGGTCAAGCAGGTTAAGAAAGCCTGAGT registered a PBM binding z-score of 0.596.

With ATCGAAAGGTCGAGGTGATTATAGAGAAAGGGAA, the PBM binding z-score is 0.473.

Take CGAACGAGGGCATGGGTTGATAGCAAATGCCGAT: the PBM binding z-score was -0.224.

TTATATAGGTAAACAGGTGAAAGTCCGTAAGTTA showed a PBM binding z-score of 1.15.

CCTACTGGGCCAAAAAGGTCATTGAGGCCGATAA: the PBM binding z-score is 2.12.

Sequence CCTACTGGGCCAAAGGTCATTCATTCCAATGCTC registered a PBM binding z-score of 1.85.

As to TAGCCTACGTCAGATCGGGCCAGTATACGCTATA, the PBM binding z-score was -1.02.

Consider ATCTCTAGGAAACAAGTTCAGTGAAAGAGAGGAC, for which the PBM binding z-score amounted to 0.878.

CCAACTAGGTCAGAACAGGACAGTGAAGGATGAT came in with a PBM binding z-score of 1.58.

In turn, CCGACTGCGGCATAAGGTTACCATAAGCCAGCCC displayed a PBM binding z-score of 0.0382.
